Laboratory results published in PubChem BioAssay AID463173 (ICCB-Longwood Screening Facility, Harvard Medical School, 2010).
The campaign covered roughly 52,000 compounds. About 1,700 (3.3%) were called active. No stated cut-off is given here; in the data, active means survival mostly below about 52% (no sharp cut-off); inactive means mostly above about 56%. For the sample, actives were picked, then their nearest neighbours and some compounds at random.

The compounds below were run on Wild type (assay: S. aureus survival, RN4220 and DeltatarO strains – OD600, teichoic acid synthesis inhibitors, primary screen (AID 463173)). Details: S. aureus RN4220 wild type/DeltatarO growth, OD600, 18 h, stronger effect = lower value, screened at 18.75 µg/mL (by protocol).
With `Cc1sc2c(c1C)c(=O)n(Cc1ccccc1)c(=O)n2CC(=O)N(C)c1ccccc1` the survival was 89% (inactive).
In the case of `Cc1ccc(C)c(Cn2c(C(C)NC(=O)c3ccccc3)nc3ccccc32)c1` (centres undefined), the survival is reported as 88% (inactive).
In the case of `CCOC(=O)c1nc(Nc2ccc(OC)cc2)c2ccccc2n1`, the survival is reported as 143% (inactive).
For `CCCS(=O)(=O)Nc1cc2c(cc1NCc1ccccc1)n(C)c(=O)n2C`, the survival was 82% (inactive).
In the case of `CCOCCc1nn2c(=O)cc(COC(=O)c3ccc(NC(=O)c4ccc(F)cc4)cc3)nc2s1`, the survival is reported as 0% (active).
`Cc1nn(-c2ccccc2)c2sc(C(=O)Nc3cccc(Br)c3)cc12` was tested, and the survival was 36% (inactive).
For `O=C(NCC12CC3CC(CC(C3)C1)C2)c1cc2nc(-c3ccccc3)cc(C(F)(F)F)n2n1`, the survival was -12% (active).
In the case of `COc1ccc(CC(=O)N(Cc2nc(-c3ccc(C)cc3)no2)C(C)C)cc1`, the survival is reported as 33% (inactive).
In the case of `CCOc1cccc2cc(-c3cn4c(n3)sc3cc(C)ccc34)c(=O)oc12`, the survival is reported as -6% (active).
In the case of `Cc1ccnc(NCc2cccc3ccccc23)c1`, the survival is reported as 115% (inactive).
With `CCCCOC(=O)c1cccc(NC(=O)c2cc3ccccc3o2)c1` the survival was 0% (active).
`COc1ccc(C(Nc2ccccn2)c2ccc3ccc(C)nc3c2O)cc1C` (centres undefined) was tested, and the survival was 62% (inactive).
With `CN(Cc1ccccc1)C(=O)c1cc(-c2cccc(Cl)c2)on1` the survival was -15% (active).
For `Cc1cn2c(=O)cc(COC(=O)c3cccc(NC(=O)C(C)Oc4ccccc4)c3)nc2s1` (centres undefined), the survival was 69% (inactive).
With `CCOC(=O)Cn1c(=O)n(CC2CCCO2)c2nc(-c3cccc(C)c3)nc(C(N)=O)c21` (centres undefined) the survival was 55% (inactive).
For `Cc1ccc(C(=O)N2c3ccc(C)cc3C(C)(c3ccccc3)CC2(C)C)cc1` (centres undefined), the survival was 2% (active).
With `Cc1c(Cl)cccc1-c1ccc(/C=C(\C#N)c2nc3ccccc3[nH]2)o1` the survival was 8% (active).
With `CCCCN(CC)C(=O)CSc1c2c(nc3ccc(Cl)cc13)CCCC2` the survival was -2% (active).
With `Cc1c(Cl)cccc1-c1ccc(C(=O)Nc2ccc3oc(-c4cccnc4)nc3c2)o1` the survival was 79% (inactive).
In the case of `COc1ccc(N2C(=O)CSC23C(=O)N(Cc2ccccc2F)c2ccccc23)cc1Cl` (centres undefined), the survival is reported as 68% (inactive).
In the case of `COc1ccccc1NC(=O)c1c(NC(=O)c2cccs2)sc2c1CCC(C(C)(C)C)C2` (centres undefined), the survival is reported as 118% (inactive).
In the case of `COc1ccccc1NC(=O)COC(=O)CC(C)(C)CC1=NS(=O)(=O)c2ccccc2N1`, the survival is reported as -3% (active).
For `Cc1cc(Cl)ccc1NC(=O)C1CCCN(c2nnc(C)c3c(C)n(-c4ccccc4)nc23)C1` (centres undefined), the survival was 70% (inactive).
In the case of `Cc1cccc(N2CCN(C(c3ccc(F)cc3)c3nnc(-c4ccccc4)o3)CC2)c1C` (centres undefined), the survival is reported as 28% (inactive).
With `COc1cccc(OCC(=O)NC2CC(=O)N(c3cccc(OC)c3)C2)c1` (centres undefined) the survival was 124% (inactive).
In the case of `Cc1ccccc1Cn1c(=O)n(CCc2ccccc2)c(=O)c2ccccc21`, the survival is reported as 4% (active).
For `O=S(=O)(c1ccc(Nc2ccc(-c3ccccc3)nn2)cc1)N1CCCC1`, the survival was 104% (inactive).
In the case of `CC(C)(C)NSc1nc2ccccc2s1`, the survival is reported as 68% (inactive).
For `COc1ccc(N2CC(C(=O)NC3=NCCS3)CC2=O)cc1` (centres undefined), the survival was 102% (inactive).
For `Cc1ccccc1Nc1c(-c2ccc(Cl)cc2)nc2c(C)cccn12`, the survival was 73% (inactive).
For `CCOC(=O)c1c(-c2ccc(C)cc2)csc1NC(=O)c1nc(SC(C)C)ncc1Cl`, the survival was 85% (inactive).
`CCCC(=O)Nc1ccc(Cl)c(NC(=O)c2cccnc2Cl)c1` was tested, and the survival was 114% (inactive).
`Cc1cc(=O)c2cc(C(=O)Nc3ccc(F)cc3)ccc2[nH]1` was tested, and the survival was 87% (inactive).
`CCOCCn1ccc2c(OCC(=O)Nc3ccc(C(N)=O)cc3)cccc2c1=O` was tested, and the survival was 32% (inactive).
For `CCc1c(CN2CCN(c3cccc(C)c3)C(C)C2)csc1C` (centres undefined), the survival was 94% (inactive).
For `Cc1cccc(-c2nc(CSCC(=O)N3CCN(c4cccc(C)c4C)CC3)c(C)o2)c1`, the survival was 0% (active).
`Cc1ccc(OCc2nnc(-c3ccccc3)o2)cc1` was tested, and the survival was 77% (inactive).
In the case of `COc1ccc(NC(=O)CSc2nnc(NC(=O)NC3CCCCC3)s2)cc1OC`, the survival is reported as 65% (inactive).
With `Cc1cccc(-c2cc3nc(-c4ccccc4)cc(=O)n3[nH]2)c1` the survival was 93% (inactive).
With `Cc1ccc(-n2c(=O)c3cccnc3n2CC(=O)Nc2ccc(Br)cc2)cc1C` the survival was 57% (inactive).
In the case of `CCC(=O)N1CCc2cc(S(=O)(=O)NC(CC(C)C)C(=O)NCCc3ccccc3)ccc21` (centres undefined), the survival is reported as 127% (inactive).
With `O=C(/C=C/c1ccco1)ON1C(=O)c2ccccc2C1=O` the survival was 117% (inactive).
For `COc1ccc(CNCc2c(C(=O)O)c(C)n(Cc3ccc(Cl)cc3)c2C)c(OC)c1`, the survival was 101% (inactive).
With `CCOC(=O)c1[nH]c(C)c(CCC(=O)NCc2cccc(C)c2)c1C` the survival was 105% (inactive).
With `O=C(CSc1ncc(S(=O)(=O)c2ccc(Cl)cc2)c(=O)[nH]1)Nc1cccc(C(F)(F)F)c1` the survival was 78% (inactive).
With `O=C(CC1N=C2c3ccccc3N=C(SCC(=O)Nc3ccccc3F)N2C1=O)NCc1cccs1` (centres undefined) the survival was 73% (inactive).
`O=C(c1ccc2c(c1)N(Cc1ccccc1)C(=O)c1ccccc1S2(=O)=O)N1CCc2ccccc21` was tested, and the survival was 87% (inactive).
In the case of `CCN1CCN(c2ncc3c(n2)CCN(Cc2ccc(Br)s2)C3)CC1`, the survival is reported as 60% (inactive).
In the case of `COc1ccc(C2=NC(c3ccncc3)=Nc3ccc(Br)cc3N2)cc1`, the survival is reported as 94% (inactive).
In the case of `COC(=O)c1cc(S(=O)(=O)N2CCN(c3cc(Cl)ccc3C)CC2)c[nH]1`, the survival is reported as 8% (active).
With `Cc1c(NC(=O)C(C)(C)Oc2ccc(Cl)cc2)cccc1-c1nc2ccccc2o1` the survival was 1% (active).
In the case of `Cc1cccc(C(=O)OCc2cc(=O)n3ccsc3n2)c1`, the survival is reported as 71% (inactive).
With `Cc1cc(C)cc(NC(=O)CCCn2c3ccccc3c(=O)c3ccccc32)c1` the survival was 69% (inactive).
For `CCOCCc1nn2c(=O)cc(COC(=O)c3ccc4c(c3)OCO4)nc2s1`, the survival was 133% (inactive).
For `Cc1ccc(S(=O)(=O)C(CNC(=O)c2ccc(C(F)(F)F)cc2)c2ccco2)cc1` (centres undefined), the survival was 134% (inactive).
`COc1ccc(Cl)cc1NC(=O)c1cc2c(s1)-c1ccccc1OC2` was tested, and the survival was 80% (inactive).
`CCOC(=O)CCc1c(C)nc2c(-c3ccccc3)c(C)[nH]n2c1=O` was tested, and the survival was 74% (inactive).
For `CCCN1CCN(c2cc3c(cc2F)c(=O)c(S(=O)(=O)c2ccc(CC)cc2)cn3CC)CC1`, the survival was 70% (inactive).
For `COC(=O)c1c(-c2cccs2)csc1NC(=O)c1cc(OC)c(OC)c(OC)c1`, the survival was 76% (inactive).
With `CCc1cccc(NC(c2nnc(-c3ccccc3)o2)c2ccc(F)cc2Cl)c1` (centres undefined) the survival was 70% (inactive).
In the case of `COc1ccc(-c2cc(C(=O)Oc3cccc(C)c3)c3ccccc3n2)cc1`, the survival is reported as 3% (active).
For `Cc1ccc(CNS(=O)(=O)c2cc3c(cc2Cl)NC(=O)CO3)o1`, the survival was 124% (inactive).
`CC(=O)C1=C(c2ccc(C)cc2)N(C(C)=O)n2c(nnc2-c2ccccc2)S1` was tested, and the survival was 134% (inactive).
In the case of `Cc1ccc(-c2nc3ccccn3c2Nc2ccc3c(c2)OCCO3)o1`, the survival is reported as 62% (inactive).
For `Cc1ccccc1CSc1nc2cc(C(=O)NC3CCCC3)ccc2c(=O)n1Cc1ccccc1`, the survival was 94% (inactive).
With `CCc1ccc(NC(=O)Cn2c(=O)n(CC3CCCO3)c(=O)c3cc(OC)c(OC)cc32)cc1` (centres undefined) the survival was 68% (inactive).
For `O=C(NC1CCCC1)c1ccc(CSc2nc3cccnc3n2Cc2ccc(F)cc2)cc1`, the survival was 45% (inactive).
With `COc1ccc(-c2cccc(NS(=O)(=O)c3ccc(C)s3)c2)nn1` the survival was 91% (inactive).
In the case of `COc1cc(C2CC(=O)N(Cc3ccc(F)cc3)c3ccccc3S2)cc(OC)c1OC` (centres undefined), the survival is reported as 72% (inactive).
For `CCOC(=O)c1cc(S(=O)(=O)Nc2ccc(OC)c(Cl)c2)[nH]n1`, the survival was -6% (active).
For `N#Cc1c(N2CCOCC2)nc(N2CCOCC2)c2c1CCN(Cc1ccccc1)C2`, the survival was 112% (inactive).
In the case of `O=C(Cn1c(=O)n(Cc2ccc(C(=O)NCc3ccc4c(c3)OCO4)cc2)c(=O)c2ccccc21)Nc1ccc(F)cc1F`, the survival is reported as 111% (inactive).
For `COc1cc2ccccc2cc1C(=O)Nc1ccc2oc(-c3cccc(C)c3)nc2c1`, the survival was 6% (active).
In the case of `COc1ccc(NC(=O)c2c(NC(=O)c3ccc(Br)cc3)sc3c2CCCC3)cc1`, the survival is reported as 157% (inactive).
In the case of `Cc1ccc(NC(=O)CN2C(=O)c3ccccc3Sc3ccc(C(=O)N4CCCC4)cc32)cc1`, the survival is reported as 64% (inactive).
In the case of `N#Cc1c(-n2ncnc2-c2ccccc2Cl)sc2c1CCCCC2`, the survival is reported as 38% (inactive).
In the case of `Cc1cc(=O)n(Cc2ccccc2)c2c1c(C)nn2-c1ccccc1`, the survival is reported as 72% (inactive).
`Cc1cccc(-n2ncc3c(Nc4ccc(Oc5ccc(Cl)cc5)cc4)ncnc32)c1` was tested, and the survival was 88% (inactive).
`Cc1ccc(-c2onc(C)c2C)cc1S(=O)(=O)N1CCc2ccccc21` was tested, and the survival was 117% (inactive).
In the case of `CCOc1cc(CNC(=O)C(NS(=O)(=O)c2cccs2)C(C)C)cc(OCC)c1OCC` (centres undefined), the survival is reported as 65% (inactive).
For `CCOC(=O)c1noc2ncn(CC(=O)Nc3ccc(F)cc3Cl)c(=O)c12`, the survival was -6% (active).
For `COc1nc(-c2ccccc2)ccc1-c1noc(C(C)C)n1`, the survival was 88% (inactive).
For `O=C(CSc1nc2c(c(=O)[nH]1)CN(Cc1ccc3c(c1)OCO3)CC2)Nc1ccccc1Cl`, the survival was 81% (inactive).
In the case of `Cc1ccc(S(=O)(=O)c2nc(-c3ccccc3)oc2N2CCN(c3ccccc3)CC2)cc1`, the survival is reported as 86% (inactive).
